# Sampled rows, rich in hits. Any-hit rate of the full collection: about 0.27%.
# TRPML1 ag: agonists of human TRPML1 channel; Q9GZU1; TRPML1-expressing cells, Ca2+ dye fluorescence, FDSS; activation, % (no concentration beside the values); 410,000 tested, 0.12% active; AID 624414; in the data active = activation above about 50%; inconclusive = mostly about 30% to 49%; also: 0% is about no effect
#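 TRPML1-DL cells, Tet-induced overnight (~16 h, 37 degrees C), loaded 45-90 min at room temperature with Ca8 no-wash calcium dye plus quencher. FDSS fluorescence: 10 s baseline, compound pin-transfer, 110 s agonist read, then EC80 54-4 (4uM final) and 110 s antagonist read.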
# TRPML1 blocker: human mucolipin-1 channel inhibition; Q9GZU1; TRPML1-inducible cells, Ca2+ dye fluorescence, FDSS; active compounds read low; inhibition of EC80 agonist-evoked calcium signal; activity change, negative = inhibition, % (test concentration not listed); 390,000 tested, 0.02% active; in the data active = activity change below about -50%; inconclusive = between about -30% and that limit;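 also: stimulus is agonist 54-4 at its EC80 concentration; % is scaled to controls: 0 for no effect and ±100 for the full control effect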
#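 Tet-induced TRPML1-DL cells loaded with Ca8 no-wash calcium dye were read kinetically on FDSS. Compound addition was followed by EC80 agonist 54-4 (4 uM final); inhibition was read over 110 s.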
# TRPV1 PAM: human TRPV1 potentiation; TRPV1-expressing cells, Fluo-8 calcium influx, capsaicin EC20 potentiation; Q8NER1; potentiation, % at 8.33 µM; AID 540277; 320,000 tested, 0.02% active; in the data active = potentiation above about 80%; inconclusive = between about 30% and that limit; also: 0% is about no effect
#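 Fluo-8 calcium influx in TRPV1-expressing cells, kinetic read (ex 480/em 520 nm). Compound added and read 3 min for agonist activity, followed by capsaicin at EC20 final and 2 min further read for enhancement.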
# TRPV1 ag: activates the human vanilloid receptor TRPV1; Q8NER1; TRPV1-expressing cells, Fluo-8 calcium influx, agonist mode; activation, % at 8.33 µM; 320,000 tested, 0.19% active; in the data active = activation above about 80%; inconclusive = between about 30% and that limit; also: 0% is about no effect
#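 Fluo-8 calcium influx in TRPV1-expressing cells, kinetic read (ex 480/em 520 nm). Compound added and read 3 min for agonist activity, followed by capsaicin at EC20 final and 2 min further read for enhancement.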
# Numbers without * were called inactive; ? = inconclusive; · = no result shown.
SMILES,TRPML1 ag,TRPML1 blocker,TRPV1 PAM,TRPV1 ag
Cc1cccc2sc(NNC(=O)c3ccc(S(=O)(=O)N4CCc5ccccc5C4)cc3)nc12,0,-20,7,1
C=CCN1C(=O)c2ccc(C(=O)N3CCN(S(=O)(=O)c4ccccc4Br)CC3)cc2C1=O,1,7,2,-1
CCOc1ccccc1NC(=O)NCCC1=CCCCC1,0,-7,-12,?
COc1ccc(N(C(=O)COc2ccccc2)C2C=CS(=O)(=O)C2)cc1 (centres undefined),0,-7,?,-16
Cc1ccc(NC(=O)c2cc(C(C)(C)C)nn2Cc2ccccc2)cc1,0,-5,5,?
CC(=O)c1ccc(OCc2cc(C(=O)N(C)C3CCOC3)no2)cc1 (centres undefined),1,-7,?,-4
CC(C)(C)c1cc(NC(=O)c2cccc(S(=O)(=O)N3CCOCC3)c2)no1,0,11,-7,80*
CCC(=O)Nc1ccc(C(=O)N/N=C/c2cccnc2)cc1,1,9,6,-1
COc1ccc(CCNC(=O)CCCn2c(=O)c3cccn3c3cccnc32)cc1OC,0,1,·,·
O=C(N1CCOCC1)N1CCN(c2ccccc2F)CC1,-1,-4,-9,83*
CCc1ccc(/C=C2/SC(N3CCOCC3)=NC2=O)cc1,1,-15,-2,85*
COc1cc2cnc(C3=CCCCC3)cc2cc1OC,0,-10,·,·
Cc1cccc(C(=O)NNC(=S)NC(=O)c2ccccc2)c1,70*,6,·,·
CN1C(=O)[C@@H]2[C@H](C1=O)[C@@H]1C(=O)Nc3ccccc3C(=O)N1[C@@H]2c1ccc(Br)cc1,-1,-7,-17,-3
O=C1/C(=C\c2cc(Cl)c(O)c(Cl)c2)SC(=S)N1Cc1ccccc1,109*,-11,9,1
CCOC(=O)c1cc([N+](=O)[O-])sc1NC(=O)c1ccc(S(=O)(=O)N2CC3(C)CC2CC(C)(C)C3)cc1 (centres undefined),60*,?,-7,2
Cc1c(C(=O)Nc2cccnc2)oc2ccc(Br)cc12,1,-6,9,91*
NC(=Nc1ccc(Cl)cc1)c1ccccc1,65*,-5,-3,13
CCCn1c(=O)c2ccccc2n2c(SCCOc3ccccc3F)nnc12,1,24,1,4
Cc1ccc(Nc2ncnc3sc(C)c(C)c23)cc1,2,28,-9,87*
COc1ccc(-n2c(C)nc(=O)c(-c3ccccc3)c2C)cc1,2,8,11,1
CC(C)CC1=NN2C(=N)/C(=C\c3coc4ccccc4c3=O)C(=O)N=C2S1,69*,-19,-11,8
Cc1cccn2c(=O)c3cc(C(=O)NCC4CCCO4)c(=N)n(CC4CCCO4)c3nc12 (centres undefined),0,22,-6,9
Cc1ccccc1OCCOC(=O)c1c(-c2ccccc2)noc1C,3,34,-3,13
O=C(Nc1nncs1)C1CC(=O)N(C2CCCC2)C1 (centres undefined),0,-16,-2,3
SMILES,TRPML1 ag,TRPML1 blocker,TRPV1 PAM,TRPV1 ag
CCOc1ccc(S(=O)(=O)N2CN(c3cccc(C(C)=O)c3)c3nc4ccccc4nc32)cc1,64*,-21,·,·
CCn1c(C(=O)N2CCCC(C(=O)N3CCN(c4cc(C)ccc4C)CC3)C2)cc2sccc21 (centres undefined),65*,-11,·,·
Cc1ccc(/C=N/NC(=O)c2ccc(-n3cnnn3)cc2)cc1,1,4,-10,80*
CC1C(=O)Nc2ccccc2N1C(=O)c1ccc(O)cc1 (centres undefined),1,-11,7,-2
Cc1ccc(C)c(S(=O)(=O)N2CCN(C(=O)C3CCN(c4ncnc5sc(C)c(C)c45)CC3)CC2)c1,74*,-8,7,7
COC(=O)c1cn(NC(=O)c2ccc3c(c2)OCO3)c(=O)c2ccccc12,2,-4,-8,80*
COc1ccccc1NC(=O)COC(=O)c1ccc2c(=O)n3c(nc2c1)CCC3,0,6,·,·
Cc1ccc(S(=O)(=O)N(CC(=O)N2CCOCC2)c2ccccc2F)cc1,-1,20,-15,19
NC(=O)C1CCN(C(=O)CCSCc2ccc(Cl)c(Cl)c2)CC1,0,17,14,88*
Cc1ccc(C(c2nnnn2C(C)(C)C)N(Cc2ccco2)Cc2cccs2)cc1 (centres undefined),60*,-9,14,24
O=C(CSc1nnc2n(C3CCCC3)c(=O)c3ccccc3n12)N1CCCCCC1,2,37,-17,?
Cc1cccc(C(=O)Nc2nnc(SCC(=O)NC3CC3)s2)c1,0,-52*,13,0
O=C(Cc1ccccc1)Nc1nc(-c2cccs2)cs1,1,-19,-7,94*
Cc1nc2cc(-c3cccc(F)c3)nn2c(N2CCN(C(=O)c3ccco3)CC2)c1C,-1,16,-20,81*
